Measurements published in the supplement of paper PMC10338343.
± gives the standard deviation.

system: MILI (PIWIL2) piRISC loaded with piRNA #1 (26 nt); test: pre-steady-state target cleavage rate (min^-1); guide: piRNA #1 5'p-UGAGGUAGUAGGUUGUAUAGUAUCCA; MIWI and MILI are mouse PIWI proteins and EfPiwi is from a freshwater sponge; tags in brackets are library labels; higher = faster piRNA-guided slicing of the target; settings: auxiliary factor: 500 nM mouse GTSF1
Summary of the method: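 For Cleave-'n-Seq, a transcribed, DNA-blocked target RNA library […] met 1 nM active affinity-purified piRISC with one synthetic guide at 33 °C for 0–8 or 0–960 min in HEPES–potassium acetate buffer, with or without 500 nM GTSF1 partner protein. Uncleaved targets were sequenced and normalised to depth and weakly complementary targets, with three trials pooled and k3 capped at 0.0001 min^-1. A burst-and-steady-state fit supplied the pre-steady-state cleavage rate.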
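Also: 1 nM active piRISC with 0.1 nM target library at 33 °C single turnover.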

| Sequence | pre-steady-state target cleavage rate |
| --- | --- |
| GGAGACCUAUGAUAACAACCUACAUACCUCA | 0.00403 ± 0.002 |
| GGAGACCUAUGAUAUGUACCAACAACCUCA | < 0.0001 |
| GGAGACCUAUGAUUAACAACCUACUACCUCA | 0.00416 ± 0.0022 |
| GGAGUCGAUACUAUAGAACCUACUACCUCA | 0.0641 ± 0.0083 |
| GGAGACCAUAGUAUUCAACCUACUACCUCA | 0.11 ± 0.013 |
| GGAGACCUUACUAUACAACCUACAUACCUCA | 0.157 ± 0.011 |
| GGAGACCUAAGUAUACAACCUACAACCUCA | 0.0483 ± 0.0084 |
| GGAGACCUAUCUAAACAACGUACUACCUCA | 0.00647 ± 0.0027 |
| GGAGACCUAACUAUACAACCUACUAACCUCA | 0.187 ± 0.028 |
| GGAGACCUAUGAUAUCAAGCUACAACCUCA | 0.00699 ± 0.0025 |
| GGAGACCUUAGUAUACAACCAACUACCUCA | 0.00446 ± 0.0029 |
| GGAGACGUUACUAUAGAACCUACUACCUCA | 0.154 ± 0.014 |
| GGAGACCUAACUAAACAACCUACUACCACA | 0.139 ± 0.027 |
| GGAGACCUAUCUAAACAACCAACUACCUCA | 0.00401 ± 0.0024 |
| GGAGAGCAUACUAUACAAGCUACUACCUCA | 0.22 ± 0.015 |
| GGAGACCUAACUAUAGAACCUACUACCACA | 0.0663 ± 0.019 |
